The values that follow come from PubChem BioAssay (NCATS).

Assay [1] can be described thus: qHTS Assay for Identifying Gametocytocidal Compounds (AID 743244).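 Note: % is set by controls: 0 for no effect and ±100 for the full control effect; actives lower the fluorescent signal which means gametocytes are killed.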 The settings on record: P. falciparum 3D7 stage III-V gametocytes, alamarBlue, 72 h; max response: stronger effect = lower value. Put shortly: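 Late gametocytes (III–V), P. falciparum 3D7; 72 h drug, then 24 h alamarBlue; resazurin reduction read by fluorescence.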
In general terms: In qHTS, concentration-response curves come from the screen itself.

Assay [2] can be described thus: qHTS profiling of the MIPE4 collection as inhibitors of Plasmodium falciparum (3D7) proliferation (AID 743344; call rule not given here;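 note: scaled between DMSO vehicle wells and 0.29 µM artemisinin as full inhibition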). The settings on record: P. falciparum 3D7 in erythrocytes, SYBR Green DNA fluorescence, 72 h; at 28.5 µM (top of the series). In a few lines: (§1)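 Parasite DNA was quantified by SYBR Green I fluorescence (ex 485, em 535 nm) after overnight lysis in saponin/Triton buffer at room temperature. Cultures at 0.3% parasitemia and 2.5% hematocrit were first exposed to compound for 72 h at 37 C; signals were normalised to artemisinin (0.29 uM) and vehicle wells.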

Assay [3] can be described thus: qHTS profiling of the MIPE4 collection as inhibitors of Plasmodium falciparum (DD2) proliferation (AID 743345; call rule not given here). The settings on record: P. falciparum Dd2 in erythrocytes, SYBR Green DNA, 72 h; at 28.5 µM (top of the series). Put shortly:
as §1

Assay [4] can be described thus: qHTS profiling of the MIPE4 collection as inhibitors of Plasmodium falciparum (DD2) proliferation (Rep 2) (AID 743346; call rule not given here). Particulars: P. falciparum Dd2 in erythrocytes, SYBR Green DNA, 72 h; at 28.5 µM (top of the series). In a few lines: as §1
Assay [5] in a line: qHTS profiling of the MIPE4 collection as inhibitors of Plasmodium falciparum (HB3) proliferation (AID 743347; call rule not given here;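 note: plate controls were DMSO vehicle wells for no effect and artemisinin wells for full effect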). The settings on record: P. falciparum HB3 in erythrocytes, SYBR Green DNA, 72 h; at 28.5 µM (top of the series). Put shortly:
as §1

The nature of assay [6]: qHTS assay for small molecule agonists of the antioxidant response element (ARE) signaling pathway measured by Nrf2-dependant transcriptional activity (AID 720636; active = well fitted curve in the direction sought with a large enough effect in the repeat runs; an effect the other way counts as inactive or inconclusive;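 note: HepG2 cells with an ARE-driven luciferase reporter; % of control where 0% means no effect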). The settings on record: ARE-luc HepG2, Nrf2 luciferase reporter, 16 h; series mostly up to 92.4 µM. Put shortly:
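Attachment 6 hr at 37 C, then compound versus DMSO vehicle for 16 hr in ARE-luc HepG2 cells (1% dialyzed FBS); luminescence recorded 30 min after ONE-Glo addition at room temperature.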

The nature of assay [7]: qHTS assay for small molecule antagonists of the retinoid-related orphan receptor gamma (ROR-gamma) signaling pathway - cell viability counter screen (AID 720652; active = well fitted curve in the direction sought with a large enough effect in the repeat runs; an effect the other way counts as inactive or inconclusive;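 note: CHO reporter cells with doxycycline-induced ROR-gamma expression; compound exposure lasted 16 hr before ATP read; % is set by controls: 0 for no effect and ±100 for the full control effect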). The settings on record: RORgamma reporter cell line viability counter screen; series mostly up to 92.2 µM. Put shortly:
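CHO RORE-LUC/TET-ROR line, 1,000 cells/well, 37 C 5% CO2 5 hr; cpd or DMSO + doxycycline induction, 16 hr. CellTiter-Glo, 30 min RT, luminescence = ATP content.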

Assay [8] can be described thus: qHTS assay for small molecule agonists of the antioxidant response element (ARE) signaling pathway measured by Nrf2-dependant transcriptional activity - cell viability counter screen (AID 720653; active = well fitted curve in the direction sought with a large enough effect in the repeat runs; an effect the other way counts as inactive or inconclusive; note: % is set by controls: 0 for no effect and ±100 for the full control effect). The settings on record: ARE-bla HepG2 viability, CellTiter-Glo ATP luminescence, 16 h; stronger effect = lower value. In a few lines:
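Cytotoxicity counter screen: intracellular ATP quantified by CellTiter-Glo luminescence in the same ARE-bla HepG2 plates, after 16 h compound exposure and a 2 h beta-lactamase substrate step.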

The nature of assay [9]: qHTS assay for cell viability of HEK293 cells (AID 743288). Note: % is set by controls: 0 for no effect and ±100 for the full control effect; nearly all actives have a fitted effect of over 50% in size. The settings on record: ATP luminescence (CellTiter-Glo), 18 h, stronger effect = lower value. Put shortly:
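Readout is luciferase-coupled ATP content (CellTiter-Glo luminescence, 30 min room temperature) as a measure of metabolically competent cells. Parental HEK293 cells were plated 5 h or more before compound addition, then treated 18 h at 37 C.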

Assay [10] is described as follows: qHTS assay for cell viability of the p53RE-bla HCT-116 cell line (AID 743292). Note: % is set by controls: 0 for no effect and ±100 for the full control effect; nearly all actives have a fitted effect of over 55% in size. Particulars: p53RE-bla HCT-116 viability, ATP luminescence, 16 h; series mostly up to 95 µM. Put shortly: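 Compound-exposed HCT-116 (p53RE-bla) cells, 4,000 per well, were kept 16 h at 37 C following a 5 h preincubation. Cell number was estimated from total ATP by CellTiter-Glo luminescence read after 30 min at room temperature.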

Assay [11] can be described thus: qHTS profiling for inhibitors of Plasmodium falciparum (3D7) proliferation (AID 743322; call rule not given here;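 note: infected erythrocytes exposed to compound for 72 h before lysis; 100% = DMSO vehicle wells and 0% = 0.29 µM artemisinin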). Particulars: P. falciparum 3D7 proliferation; at 28.7 µM (top of the series) unless noted. Put shortly:
as §1

The nature of assay [12]: qHTS profiling for inhibitors of Plasmodium falciparum (DD2) proliferation (AID 743323; call rule not given here). Particulars: lower = more inhibition; at 28.7 µM (top of the series) unless noted. Put shortly: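 1536-well qHTS; infected RBCs 0.3% parasitemia/2.5% Hct final; cpd 72 h 37 C 5% CO2; lysis buffer + SYBR Green I, o/n RT dark; FI 485/535; norm. to 0.29 uM artemisinin and DMSO, plate-stack corrected.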

The nature of assay [13]: qHTS profiling for inhibitors of Plasmodium falciparum (HB3) proliferation (AID 743324).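 Note: 100% = DMSO vehicle wells and 0% = artemisinin-treated control wells.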 Particulars: Plasmodium falciparum HB3 blood-stage proliferation; at 28.7 µM (top of the series) unless noted. In a few lines: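 SYBR Green fluorescence (485 ex/535 em) of lysed cultures, incubated overnight at room temperature in the dark, quantifies parasite DNA. Infected erythrocytes at 0.3% parasitemia and 2.5% hematocrit were exposed 72 h; values normalized to DMSO and 0.29 uM artemisinin controls.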

Several values for one entry are separate records, joined by “and”; a condition that tells them apart may be missing. Identical values can stand only once. Inconclusive results are not listed. Activity calls are given as the source filed them. Unless noted, calls come from the whole dose curve; as a rule, active = well fitted curve in the direction sought with a large enough effect; inconclusive = small, poorly fitted or top-dose-only effect, or another doubt; inactive = no such curve, though single readings can be large; an effect the other way counts as inactive or inconclusive.

As to `O=C(c1ccc(F)cc1)C1CCN(CCn2c(=S)[nH]c3ccccc3c2=O)CC1`, the max response in assay [1] was -2.47% (inactive).
`CCOC(=O)Nc1ccc2c(c1)N(C(=O)CCN1CCOCC1)c1ccccc1S2`: in assay [1], the max response is 12.1% (inactive). In addition, the parasite growth, % of DMSO control in assay [2] turned out to be 47.5%. The same compound showed a parasite growth remaining, % of DMSO control (lower = more inhibition) in assay [3] of 85.2%. In [4], this compound came in with a parasite growth, % of control (lower = inhibition) of 68.2%. In assay [5], this compound displayed a growth, % of control of 41.6%.
In the case of `O=C(Nc1ccccc1)OCC(CN1CCCCC1)OC(=O)Nc1ccccc1` (stereo not given), the max response in assay [1] was 3.58% (inactive).
With `COc1cc([C@H]2Oc3cc([C@H]4Oc5cc(O)cc(O)c5C(=O)[C@@H]4O)ccc3O[C@@H]2CO)ccc1O`, the compound was classed as inactive in [6], in assay [7] and in assay [10]. The max response is -21.7% (inactive) in assay [8], -1.37% (inactive) in assay [1] and 5.85% (inactive) in assay [9].
With `Cc1ncc(CO)c(C=O)c1O`, the max response in assay [1] was -3.85% (inactive).
`CC(CNC1CCCCC1)OC(=O)c1ccccc1` (stereo not given): the max response in [1] was 10.4% (inactive). In addition, in assay [11], the remaining parasite growth % (stronger effect = lower value) stood at 106% [at 9.63 µM]. In [12], this compound showed an activity, percent of control of 61.4% [at 9.63 µM]. For the same compound, the remaining proliferation (% of control), lower = more inhibition in assay [13] is 111% [at 9.63 µM].
For `CC[C@]12CCCN3CCc4c(n(c5ccccc45)C(=O)C1)[C@@H]32`, the max response in assay [1] is 3.35% (inactive).
Take `FC(F)(F)C(F)(F)C(F)(F)C(F)(F)C(F)(F)C(F)(F)C(F)(F)C(F)(F)Br`: in [1], the max response was 5.68% (inactive).
Take `COc1ccc(C(=O)c2ccccc2)c(O)c1`: the compound was classed as inactive in assay [7] and in [10]. The max response in assay [8] is 6% (inactive) and -1.76% (inactive); in assay [1] it was -10.7% (inactive); in assay [9] it was -9.22% (inactive) and -8.85% (inactive).
